# According to PubChem BioAssay (NCI):
# This is part of a sample that, as a whole, favours compounds with a hit. Of some 79,000 tested, about 15% had one in any assay. Values without a mark were called inactive. Active and inactive are the calls of the source. Cut-off read from the data, not from the text of the source: active = growth inhibition above about 70%; inactive = the rest.
# Assay: NCI Yeast Anticancer Drug Screen. Data for the mlh1 rad18 strain (AID 175)
# Conditions: S. cerevisiae mlh1 rad18 strain growth inhibition; at 50.0 µM; stronger effect = higher value
# Summary of the method: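 Read-out is yeast growth inhibition, calculated against vehicle-only controls. The compound was applied to a strain engineered with DNA damage repair alterations.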
row,Compound,growth inhibition
1,O=[N+]([O-])c1ccc(N2N=NC(CN3CCOCC3)C2N2CCOCC2)cc1 (stereo not drawn),60.1%
2,FC(F)(F)c1ccccc1NC(=S)SCc1ccco1,88.3% (active)
3,O=C(c1ccc(Cl)cc1)C1N=NCC1c1ccccc1 (stereo not drawn),43%
4,COc1cc(C2c3cc4c(cc3[C@@H](OCCN)[C@H]3COC(=O)C23)OCO4)cc(OC)c1O (stereo partly drawn),80.7% (active)
5,CC(C)(C)c1cc2c(c(C(C)(C)C)c1O)CC(=O)O2,73.9% (active)
6,CCCCCCCCCCCCCCCCCCSSCCCCCCCCCCCCCCCCCC,-16.1%
7,c1ccc2c(c1)OCC(CNCCNCC1COc3ccccc3O1)O2 (stereo not drawn),67.2%
8,CC(=O)C(C(C)=O)C1C=CC=CC=C1,96.9% (active)
9,c1ccc2c(c1)ccc1c[n+]3c4ccccc4ccc3n12,83.2% (active)
10,CC(=O)C(=C(I)I)c1ccccc1,24.2%
11,O=C1c2ccccc2CN1Cc1ccc(Cl)c(Cl)c1,65%
12,CC1CC(N)=NC1C(=O)NCCC#N (stereo not drawn),66.7%
13,CC(=O)CC(C)=NCCN=C(C)CC(C)=O.[Pd],83.7% (active)
14,CCOc1ccccc1NC1=C(Cl)C(=O)c2ccccc2C1=O,96.1% (active)
15,CCN1C2=NCCN2S(=O)(=O)c2ccccc21,-5.3%
16,O=C(Cc1nc2ccccc2s1)C(=O)Nc1ccc(Cl)cc1,3.3%
17,O=C(CCn1[nH]c(=O)c(Cl)c(Cl)c1=O)NNc1ccc([N+](=O)[O-])cc1[N+](=O)[O-],88.2% (active)
18,COc1cccc(C2c3cc4c(cc3OC(NNc3ccccc3)C2C)OCO4)c1OC (stereo not drawn),56.4%
